From PubChem
Rows were chosen to be rich in hits. Some 4.1% of all compounds tested hit in one or more screens of this group.
DAX1 inh-1: DAX1 (NR0B1) inhibitors on StAR promoter, primary screen, cell-based, luminescence, SF-1 (NR5A1), full-length DAX-1; HEK293T StAR-luciferase reporter, SF-1/DAX-1 repression relief; inhibition, % at 6.8 µM; hit rate 1.1% among 370,000;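 active means inhibition above the mean over all tested compounds plus 3 SD, cut at about 3.6% in these data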;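 further: higher inhibition means more luminescence from relief of DAX-1 repression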
hgDAF-12 ag: H. glycines DAF-12 receptor agonists, primary screen, cell-based, luminescence, HEK293, GAL4 fusion, UAS-luciferase; hit rate 1.8% among 370,000; activation, % at 6.8 µM; HEK293 GAL4-hgDAF12 UAS-luciferase reporter, agonist luminescence; normalized to butyrate control; Nuclear hormone receptor DAF-12 (Heterodera glycines), GAL4 fusion;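 active means activation above a cutoff set at the mean of all screened compounds plus 3 SD, cut at about 10% in these data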
ssDAF-12 act: S. stercoralis DAF-12 nuclear receptor activators, primary screen, cell-based, luminescence, HEK293, GRIP1 co-expression, lit1-tk-luc | Nuclear hormone receptor DAF-12 (Strongyloides stercoralis) | HEK293 ssDAF-12/GRIP1 lit1-tk-luc reporter; % of 3 µM dafachronic acid response | activation, % at 6.8 µM | hit rate 1% among 370,000 | AID 652126, 2013;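 active means activation above the mean over all tested compounds plus 3 SD, cut at about 0.9% in these data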
DAX1 inh-2: DAX1 (NR0B1) inhibitors, primary screen, cell-based, HEK293, Gal4-DAX1, luciferase luminescence. HEK293 Gal4-DAX1 luciferase reporter. inhibition, % at 6.75 µM. hit rate 0.99% among 340,000. AID 504766, 2011;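 active means inhibition above the mean over all tested compounds plus 3 SD, cut at about 4.2% in these data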;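 further: inhibition shows as a rise in luminescence from relieved DAX1 repression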
Target sequence (P51843 207-470 limits assumed): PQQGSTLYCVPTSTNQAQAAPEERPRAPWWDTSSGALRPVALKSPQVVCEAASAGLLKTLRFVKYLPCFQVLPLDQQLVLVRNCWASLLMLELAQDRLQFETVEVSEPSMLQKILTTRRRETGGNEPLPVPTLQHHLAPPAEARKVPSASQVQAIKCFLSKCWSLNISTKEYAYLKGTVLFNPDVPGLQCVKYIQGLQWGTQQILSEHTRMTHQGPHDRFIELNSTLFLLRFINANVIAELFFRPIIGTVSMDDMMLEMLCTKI
hcDAF-12 act: H. contortus DAF-12 nuclear receptor activators, primary screen, cell-based, luminescence, HEK293, lit1-tk-luc reporter; HEK293 hcDAF-12 lit1-tk-luc reporter; 0% DMSO, 100% Δ7-dafachronic acid; activation, % at 6.8 µM; hit rate 1.4% among 370,000; AID 652067, 2013;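 active means activation above the mean of all tested compounds plus 3 SD, cut at about 5.5% in these data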
DAX1 inh confirm: DAX1 (NR0B1) inhibitors relieving SF-1 repression, confirmation, cell-based, luminescence, HEK293T, full-length DAX-1, SF-1 activated StAR promoter; inhibition, % at 6.8 µM; hit rate 87% among 2,400; HEK293T StAR-promoter luciferase reporter, SF-1/DAX-1 repression; shares compounds with DAX1 inh-1;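 active means inhibition above the average of every tested compound plus 3 SD, cut at about 3.8% in these data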
SF1 mutant ctr: StAR reporter signal changes without DAX1, counter-screen for DAX1 inhibitor project, cell-based, luminescence, AF-2 mutant SF-1, transactivation; shares compounds with DAX1 inh-1; HEK293 StAR-luciferase, SF-1 AF2 mutant; inhibition, % at 6.8 µM; hit rate 78% among 2,400; AID 652136, 2013;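 active means inhibition above the mean of all tested compounds plus 3 SD, cut at about 3% in these data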
LXRb hcDAF ctr: LXR agonists, Gal4 luciferase reporter, confirmation, counter-screen for hcDAF-12 agonist project, cell-based, luminescence, HEK293, H. contortus campaign; shares compounds with hcDAF-12 act; HEK293 Gal4-LXR tk-luc reporter, 24 h; normalized: DMSO 0%, positive control 100%; activation, % at 6.8 µM; 3,400 tested, under 10 active; AID 743027, 2013;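 active means mean percent activation of the reporter above a cutoff set as the average over tested compounds plus their standard deviation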
hcDAF12 ag: H. contortus DAF-12 receptor agonists, confirmation, cell-based, luminescence, HEK293, lit1-tk-luc, triplicate; shares compounds with hcDAF-12 act; HEK293 hcDAF-12 lit1-tk-luc reporter; % of Δ7-dafachronic acid response; activation, % at 6.8 µM; hit rate 61% among 3,400;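 active means mean activation across triplicate tests above the threshold derived from the earlier primary screen, cut at about 5.5% in these data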
hgDAF12 conf: H. glycines DAF-12 receptor agonists, confirmation, cell-based, luminescence, HEK293, GAL4-LBD fusion; activation, % at 6.8 µM; HEK293 GAL4-hgDAF12 luciferase reporter, agonist mode; percent of butyrate response; AID 743050, 2013; hit rate 80% among 3,300; shares compounds with hgDAF-12 ag;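 active means mean activation over triplicate wells above the hit cutoff derived from the earlier primary screen, cut at about 11% in these data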
LXR ag 2: LXR agonists, Gal4 luciferase reporter, confirmation, counter-screen for hgDAF-12 agonist project, cell-based, luminescence, HEK293, H. glycines campaign; shares compounds with hgDAF-12 ag; 24 h; activation, % at 6.8 µM; 3,300 tested, under 10 active;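 active means mean activation of the triplicate above a set limit carried over from the primary screen, none filed active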
Large screens that a line does not name were inactive (follow-up assays come after a bar, where shown).

Cc1ccccc1-c1nnc(-c2cccc3ccccc23)o1	none
CCN(CC)c1ccc(N=Nc2nn(C)c(C)c2[N+](=O)[O-])cc1	DAX1 inh-1 4.7, hgDAF-12 ag 16, ssDAF-12 act 1.2 | DAX1 inh confirm 14 | SF1 mutant ctr 5.2 | hgDAF12 conf 15 | LXR ag 2 inactive
CN1OC[C@@H]2CN[C@H](c3ccc(-c4cccc(F)c4)cc3)C[C@@H]21	DAX1 inh-1 6.2, hgDAF-12 ag 13 | DAX1 inh confirm 6.3 | SF1 mutant ctr inactive | hgDAF12 conf inactive | LXR ag 2 inactive
CCC(C)NC(=O)CSc1nnc(-c2cc(OC)c(OC)c(OC)c2)o1 (stereo unspecified)	none (no result: DAX1 inh-2)
Cc1nc(-c2ccc3c(c2)OCO3)cs1	none
COC(=O)[C@]12C[C@H](CC(=O)N3CCN(C(=O)c4ccco4)CC3)C(=O)N(Cc3ccc4c(c3)OCO4)C1=C[C@H](C(C)C)O[C@@H]2C1CC1	none (no result: DAX1 inh-2)
CC(=O)c1cccc(Nc2nc(-c3ccccc3)cs2)c1	DAX1 inh-1 9.7, hgDAF-12 ag 21, ssDAF-12 act 1.0, hcDAF-12 act 9.8 | DAX1 inh confirm 11 | SF1 mutant ctr 7.0 | LXRb hcDAF ctr inactive | hcDAF12 ag inactive | hgDAF12 conf 19 | LXR ag 2 inactive
O=C(NCCc1nc2ccccc2n1C/C=C/c1ccccc1)C1CCCCC1	none (no result: DAX1 inh-1, DAX1 inh-2)
Cc1ccnc(NC(=O)/C=C/c2ccccc2[N+](=O)[O-])c1	DAX1 inh-1 5.0, hgDAF-12 ag 21, ssDAF-12 act 1.8, hcDAF-12 act 9.3 (no result: DAX1 inh-2) | DAX1 inh confirm 14 | SF1 mutant ctr 8.1 | LXRb hcDAF ctr inactive | hcDAF12 ag 8.3 | hgDAF12 conf 20 | LXR ag 2 inactive
Cc1ccc(-c2cc(-c3ccccc3Cl)[nH]n2)c(O)c1	DAX1 inh-1 6.0, hgDAF-12 ag 20, ssDAF-12 act 1.4, DAX1 inh-2 6.8, hcDAF-12 act 10 | DAX1 inh confirm 14 | SF1 mutant ctr 8.0 | LXRb hcDAF ctr inactive | hcDAF12 ag 11 | hgDAF12 conf 21 | LXR ag 2 inactive
CC(C#N)(Cc1ccccc1)Nc1ccccc1 (stereo unspecified)	DAX1 inh-1 5.0, hgDAF-12 ag 14, hcDAF-12 act 6.5 | DAX1 inh confirm inactive | SF1 mutant ctr inactive | hgDAF12 conf inactive | LXR ag 2 inactive
